Screens deposited in PubChem by National Center for Advancing Translational Sciences (NCATS).
A selection: hits, their analogues and other compounds. The true share with any hit is near 6.5%.
Lassa entry inh = inhibitors of Lassa virus binding or cell entry; 300,000 compounds, 1.2% hits; AID 540256; Lassa virus pseudotype entry inhibition, cell reporter; Potency, µM (highest dose often 37.9 µM), usual class: inhibitors; calls by dose curve; tested in HEK293 cells; note: nearly all actives have a fitted effect of over 50% in size
MARV entry inh = blocks Marburg virus binding to or entry into cells; Marburg virus pseudotyped entry inhibition, cell reporter; 300,000 compounds, 1.8% hits; Potency, µM (top dose mostly 37.8 µM), usual class: inhibitors; calls by dose curve; tested in HEK293 cells
HCMV antiviral = human cytomegalovirus inhibition; HFF cells, HCMV-luciferase reporter, 72 h; hits give low values; activity change, negative = inhibition, % at 57.5 µM; 410,000 compounds, 4.5% hits; AID 1259415; in the data active = activity change below about -60%; inconclusive = no clear call, values can overlap the other calls; inactive = above about -39%
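Compounds were evaluated in HFFs infected with an HCMV luciferase reporter virus (MOI 1 PFU/cell). Luciferase in lysates collected 72 h post infection served as the replication measure.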
FMDV antiviral = blocks foot and mouth disease virus; FMDV antiviral cell-based qHTS; Potency, µM (top dose mostly 57.9 µM), hits mostly inhibitors; 410,000 compounds, 1.2% hits; calls by dose curve; tested in HEK293T cells; note: read-out not given here; nearly all actives have a fitted effect of over 45% in size
VACV mCherry inh = vaccinia inhibition (mCherry reporter). Vaccinia virus mCherry reporter infection, fluorescence. Potency, µM (highest dose often 36.5 µM), actives largely listed as inhibitors. 310,000 compounds, 0.63% hits. AID 720579; calls by dose curve; tested in A549 cells; note: nearly all actives have a fitted effect of over 35% in size
Vaccinia Venus = inhibitors of vaccinia virus (Venus reporter); Vaccinia virus Venus reporter expression, fluorescence; Potency, µM (doses to about 36.5 µM), most hits filed as inhibitors; 330,000 compounds, 0.46% hits; AID 720580; calls by dose curve; tested in A549 cells; note: nearly all actives have a fitted effect of over 30% in size
A number is an active result; [ ] = dose if it differs, or a comment.

For COc1ccc(Nc2cc(C(=O)NCc3ccccc3)c3ccccc3n2)cc1 the results were Lassa entry inh inactive, MARV entry inh inconclusive, HCMV antiviral inconclusive, FMDV antiviral inactive, VACV mCherry inh inactive and Vaccinia Venus inactive.
CC[C@H](CO)Oc1cc(NCc2cccc(N)c2)c2ncn(C(C)C)c2c1 was read as HCMV antiviral inactive, FMDV antiviral inactive, VACV mCherry inh inactive and Vaccinia Venus inactive.
`CCCCc1nn2c(=O)cc(COC(=O)C(C)Oc3ccccc3)nc2s1` (stereo not given) gave Lassa entry inh inactive, HCMV antiviral inactive, FMDV antiviral inactive, VACV mCherry inh inactive and Vaccinia Venus inactive.
For CCc1ccc(C(=O)NC(Cc2c[nH]c3ccccc23)C(=O)OCC(=O)c2ccc(Br)cc2)cc1 (stereo not given) the results were Lassa entry inh inactive, HCMV antiviral inactive, FMDV antiviral inactive, VACV mCherry inh inactive and Vaccinia Venus inactive.
Nc1nnc(SCc2ccc(Cl)cc2)s1 was read as Lassa entry inh inactive, MARV entry inh inactive, HCMV antiviral inactive, FMDV antiviral inactive, VACV mCherry inh inactive and Vaccinia Venus inconclusive.
N=c1c2c(ncn1CCCO)Oc1c(ccc3ccccc13)C2c1ccccc1 (stereo not given) was read as HCMV antiviral inactive and FMDV antiviral inactive.
`O=C(Nc1cccc(-n2cccn2)c1)C1CCCN(Cc2cc3ccccc3[nH]2)C1` (stereo not given) gave Lassa entry inh inconclusive, MARV entry inh inconclusive, HCMV antiviral inactive, FMDV antiviral inactive, VACV mCherry inh 12.6µM and Vaccinia Venus inactive.
CC(=O)c1ccc(OCc2cc(C(=O)N3CCC(c4ccncc4)CC3)no2)cc1 was read as HCMV antiviral -81.0 and FMDV antiviral inconclusive.
CNC(=S)NCCCCc1cnc[nH]1 was read as FMDV antiviral inactive.
For S=C(Nc1ccc(Br)cc1Cl)N1CCCC1 the results were Lassa entry inh inactive, MARV entry inh inactive, HCMV antiviral inactive, FMDV antiviral inactive, VACV mCherry inh inactive and Vaccinia Venus inactive.
`Cc1ccc(CC(=O)N2CCN(c3cccc(C(F)(F)F)c3)CC2)cc1` gave Lassa entry inh inconclusive, MARV entry inh inactive, HCMV antiviral inactive, FMDV antiviral inactive and Vaccinia Venus inactive.
`C/C(=N\NC(=O)c1ccccc1OCc1ccc(F)cc1)c1ccccn1` gave HCMV antiviral -102 and FMDV antiviral inactive.
For Cc1noc2ncnc(NCCc3ccccc3)c12 the results were Lassa entry inh inactive, HCMV antiviral inconclusive, FMDV antiviral inconclusive, VACV mCherry inh inactive and Vaccinia Venus inconclusive.
`O=C(COc1ccccc1)N/N=C/c1ccc([N+](=O)[O-])o1` gave HCMV antiviral -71 and FMDV antiviral inactive.
Screening COc1ccc(-c2coc3c(C(=O)Nc4cccnc4)cccc23)c(C)c1 returned HCMV antiviral inconclusive, FMDV antiviral 20µM, VACV mCherry inh inactive and Vaccinia Venus inactive.
Screening COc1cc(C(=O)Oc2c(CN3CCOCC3)cc(Cl)c3cccnc23)cc(OC)c1OC returned MARV entry inh inactive, FMDV antiviral inconclusive, VACV mCherry inh inconclusive and Vaccinia Venus inconclusive.
For CCN(CC)c1ccc(NC(=O)CNCc2ccccc2Cl)c(C)c1 the results were Lassa entry inh 10µM, MARV entry inh inactive, HCMV antiviral -103, FMDV antiviral inactive, VACV mCherry inh inconclusive and Vaccinia Venus inactive.
For CC(C)OCCCNc1ncnc2c1[nH]c1ccccc12 the results were Lassa entry inh inconclusive, MARV entry inh inconclusive, HCMV antiviral -75.3 and FMDV antiviral 17.8µM.
`CCC(C)NC(=O)CSc1nnc(-c2cc(-c3cccs3)nc3ccccc23)o1` (stereo not given) gave Lassa entry inh inactive, MARV entry inh inactive, HCMV antiviral inactive, FMDV antiviral inactive and Vaccinia Venus 2.8µM.
Screening COc1ccc(C(CNC(=O)CNC(=O)c2ccccc2)N2CCCC2)cc1 (stereo not given) returned HCMV antiviral inactive and FMDV antiviral inactive.
`Cc1oc(-c2cccc3ccccc23)nc1CN1CCN(c2ncnc3ccccc23)CC1` gave Lassa entry inh inconclusive, MARV entry inh inconclusive, HCMV antiviral inconclusive, FMDV antiviral 16µM, VACV mCherry inh inactive and Vaccinia Venus inactive.
Screening COc1ccc(N(Cc2cccs2)C(=O)COc2cccc(C)c2C)cc1 returned Lassa entry inh inconclusive, MARV entry inh inconclusive, HCMV antiviral inconclusive, FMDV antiviral inactive, VACV mCherry inh inactive and Vaccinia Venus inactive.
Cc1cc(C)cc(NC(=O)C2C3C=CC4(O3)C2C(=O)N(CCCN2CCCC2)C4C(=O)NC2CCCC(C)C2C)c1 (stereo not given) was read as Lassa entry inh inactive, MARV entry inh inactive, HCMV antiviral inactive, FMDV antiviral inactive, VACV mCherry inh inactive and Vaccinia Venus inactive.
`COC(=O)c1ccc(CCc2cc(O)ccc2O)cc1` gave Lassa entry inh 13µM, MARV entry inh inconclusive, FMDV antiviral inactive, VACV mCherry inh inconclusive and Vaccinia Venus inactive.
CCOC(=O)c1c(C)n(C)c2ccc(O)c(CN3CCN(C)CC3)c12 was read as Lassa entry inh inactive, MARV entry inh inactive, HCMV antiviral inactive, VACV mCherry inh inactive and Vaccinia Venus inactive.
`O=C(O)CCCN1C(=O)C2C3C=CC(C2C1=O)C1C(=O)N(CCCC(=O)O)C(=O)C31` (stereo not given) gave Lassa entry inh inactive, MARV entry inh inactive, HCMV antiviral inactive, FMDV antiviral inactive, VACV mCherry inh inactive and Vaccinia Venus inactive.
`COc1ccccc1C(CC(=O)Nc1ccc(C)c(C)c1)c1ccc(OC(C)C)cc1` (stereo not given) gave Lassa entry inh inactive, MARV entry inh inconclusive, HCMV antiviral -60.7, FMDV antiviral inactive, VACV mCherry inh inactive and Vaccinia Venus inactive.
CCOC(=O)Cc1ccc(NC(=O)c2ccc(C(C)(C)C)cc2)cc1 was read as Lassa entry inh 12.6µM, MARV entry inh 12.6µM, HCMV antiviral -88.0, FMDV antiviral 17.8µM, VACV mCherry inh inconclusive and Vaccinia Venus inconclusive.
`COc1cccc(NC(CNS(=O)(=O)c2ccc(Cl)cc2)c2ccccc2)c1` (stereo not given) gave Lassa entry inh inconclusive, MARV entry inh inconclusive, HCMV antiviral -100, FMDV antiviral inactive, VACV mCherry inh inconclusive and Vaccinia Venus inconclusive.
CC(C)c1ccc(Cc2cn3cc(-c4cc5ccccc5oc4=O)nc3s2)cc1 was read as Lassa entry inh inactive, MARV entry inh inconclusive, HCMV antiviral -78, FMDV antiviral inactive, VACV mCherry inh inconclusive and Vaccinia Venus inconclusive.
C=C(C(=O)c1ccccc1)C(c1ccccc1)C(C)C(=O)c1ccccc1 (stereo not given) was read as Lassa entry inh inconclusive, MARV entry inh inconclusive, HCMV antiviral -89, FMDV antiviral inconclusive, VACV mCherry inh inconclusive and Vaccinia Venus inconclusive.
For CCSc1nnc(-c2ccc(C)cc2)c2ccccc12 the results were Lassa entry inh inconclusive, MARV entry inh inconclusive, HCMV antiviral -62, FMDV antiviral inactive, VACV mCherry inh inconclusive and Vaccinia Venus inconclusive.
c1ccc2c(NCCc3c[nH]c4ccccc34)c3ccccc3nc2c1 was read as HCMV antiviral inconclusive, FMDV antiviral inconclusive, VACV mCherry inh inconclusive and Vaccinia Venus 8.91µM.
